Results taken from article PMC11102866, “Nucleosome-bound NR5A2 structure reveals pioneer factor mechanism by DNA minor groove anchor competition”.
Residue numbers refer to the chain shown, from its start. Names may count otherwise.

B1: 14 (nucleosome)
DNA 1: ATCCTGGAGAATCCCGTCAAGGCCACCGCTCAATTGGTCGTAGACAGCTCTAGCACCGCTTAAACGCACGTACGCGCTGTCCCCCGCGTTTTAACCGCCAAGGGGATTACTCCCTAGTCTCCAGGCACGTGTCAGATATATACATCCTGTGAT
DNA 2: ATCACAGGATGTATATATCTGACACGTGCCTGGAGACTAGGGAGTAATCCCCTTGGCGGTTAAAACGCGGGGGACAGCGCGTACGTGCGTTTAAGCGGTGCTAGAGCTGTCTACGACCAATTGAGCGGTGGCCTTGACGGGATTCTCCAGGAT
modifications: reconstituted with mouse histones H2A, H2B, H3.3 and H4
B2: 122 (nucleosome)
DNA 1: ATCCTGGAGAATCCCGGTGCCGAGGCCGCTCAATTGGTCGTAGACAGCTCTAGCACCGCTTAAACGCACGTACGCGCTGTCCCCCGCGTTTTAACCGCCAAGGGGATTACTCCCTAGTCTCCAGTCAAGGCCAAGATATATACATCCTGTGAT
DNA 2: ATCACAGGATGTATATATCTTGGCCTTGACTGGAGACTAGGGAGTAATCCCCTTGGCGGTTAAAACGCGGGGGACAGCGCGTACGTGCGTTTAAGCGGTGCTAGAGCTGTCTACGACCAATTGAGCGGCCTCGGCACCGGGATTCTCCAGGAT
modifications: reconstituted with mouse histones H2A, H2B, H3.3 and H4
B3: 123 (nucleosome)
DNA 1: B2 DNA 1 with T125G, C126T, A127C, G129A, C131G, A133C
DNA 2: B2 DNA 2 with T21G, G23C, C25T, T27G, G28A, A29C
modifications: reconstituted with mouse histones H2A, H2B, H3.3 and H4
B4: 125 (nucleosome)
DNA 1: B2 DNA 1 with T125G, A128T, G129C, G130A, C131A, C132G, A133G, A134C, G135C
DNA 2: B2 DNA 2 with C19G, T20G, T21C, G22C, G23T, C24T, C25G, T26A, A29C
modifications: reconstituted with mouse histones H2A, H2B, H3.3 and H4
B5: 124 (nucleosome)
DNA 1: B2 DNA 1 with T125G, A127T, A128C, G129A, G130A, C131G, C132G, A133C, A134C, G135A
DNA 2: B2 DNA 2 with C19T, T20G, T21G, G22C, G23C, C24T, C25T, T26G, T27A, A29C
modifications: reconstituted with mouse histones H2A, H2B, H3.3 and H4
B6: 113 (nucleosome)
DNA 1: ATCCTGGAGAATCCCGGTGCCGAGGCCGCTCAATTGGTCGTAGACAGCTCTAGCACCGCTTAAACGCACGTACGCGCTGTCCCCCGCGTTTTAACCGCCAAGGGGATTACTCCCTTCAAGGCCAGCACGTGTCAGATATATACATCCTGTGAT
DNA 2: ATCACAGGATGTATATATCTGACACGTGCTGGCCTTGAAGGGAGTAATCCCCTTGGCGGTTAAAACGCGGGGGACAGCGCGTACGTGCGTTTAAGCGGTGCTAGAGCTGTCTACGACCAATTGAGCGGCCTCGGCACCGGGATTCTCCAGGAT
modifications: reconstituted with mouse histones H2A, H2B, H3.3 and H4
B7: 116 (nucleosome)
DNA 1: B6 DNA 1 with T116A, C117G, A118T, A119T, G120C, G121A, C122A, C123G, A124G, G125C
DNA 2: B6 DNA 2 with C29G, T30C, G31C, G32T, C33T, C34G, T35A, T36A, G37C, A38T
modifications: reconstituted with mouse histones H2A, H2B, H3.3 and H4
B8: 118 (nucleosome)
DNA 1: B6 DNA 1 with T116A, C117G, A118T, A119C, G120T, G121T, C123A, C126G, A127C, G129A
DNA 2: B6 DNA 2 with C25T, T27G, G28C, G31T, C33A, C34A, T35G, T36A, G37C, A38T
modifications: reconstituted with mouse histones H2A, H2B, H3.3 and H4
B9: 114 (nucleosome)
DNA 1: B6 DNA 1 with T116A, C117T, A118C, G120A, C122G, A124C, G125A
DNA 2: B6 DNA 2 with C29T, T30G, G32C, C34T, T36G, G37A, A38T
modifications: reconstituted with mouse histones H2A, H2B, H3.3 and H4
B10: 115 (nucleosome)
DNA 1: ATCCTGGAGAATCCCGGTGCCGAGGCCGCTCAATTGGTCGTAGACAGCTCTAGCACCGCTTAAACGCACGTACGCGCTGTCCCCCGCGTTTTAACCGCCAAGGGGATTACTCCCTAGTCAAGGCCAACGTGTCAGATATATACATCCTGTGAT
DNA 2: ATCACAGGATGTATATATCTGACACGTTGGCCTTGACTAGGGAGTAATCCCCTTGGCGGTTAAAACGCGGGGGACAGCGCGTACGTGCGTTTAAGCGGTGCTAGAGCTGTCTACGACCAATTGAGCGGCCTCGGCACCGGGATTCTCCAGGAT
modifications: reconstituted with mouse histones H2A, H2B, H3.3 and H4
B11: 119 (nucleosome)
DNA 1: B10 DNA 1 with A120T, A121C, G122T, G123C, C124A, C125A, A126G, A127G, G129C, T130A
DNA 2: B10 DNA 2 with A24T, C25G, T27C, T28C, G29T, G30T, C31G, C32A, T33G, T34A
modifications: reconstituted with mouse histones H2A, H2B, H3.3 and H4
B12: 121 (nucleosome)
DNA 1: B2 DNA 1 with G124T, T125C, C126A, A128G, G130C, C132A, A133C
DNA 2: B2 DNA 2 with T21G, G22T, C24G, T26C, G28T, A29G, C30A
modifications: reconstituted with mouse histones H2A, H2B, H3.3 and H4
B13: 117 (nucleosome)
DNA 1: B2 DNA 1 with C122A, T125G, A127C, G130T, C131G, C132T, A133C
DNA 2: B2 DNA 2 with T21G, G22A, G23C, C24A, T27G, A29C, G32T
modifications: reconstituted with mouse histones H2A, H2B, H3.3 and H4
B14: 120 (nucleosome)
DNA 1: B10 DNA 1 with A120T, A121C, G122C, G123T, C125A, A127G, C128G, G129C, T130C, G131A
DNA 2: B10 DNA 2 with C23T, A24G, C25G, G26C, T27C, G29T, C31A, C32G, T33G, T34A
modifications: reconstituted with mouse histones H2A, H2B, H3.3 and H4
B15: 126 (nucleosome)
DNA 1: ATCCTGGAGAATCCCGGTGCCGAGGCCGCTCAATTGGTCGTAGACAGCTCTAGCACCGCTTAAACGCACGTACGCGCTGTCCCCCGCGTTTTAACCGCCAAGGGGATTACTCCCTAGTCTCCAGGCACTCAAGGCCAATATACATCCTGTGAT
DNA 2: ATCACAGGATGTATATTGGCCTTGAGTGCCTGGAGACTAGGGAGTAATCCCCTTGGCGGTTAAAACGCGGGGGACAGCGCGTACGTGCGTTTAAGCGGTGCTAGAGCTGTCTACGACCAATTGAGCGGCCTCGGCACCGGGATTCTCCAGGAT
modifications: reconstituted with mouse histones H2A, H2B, H3.3 and H4

Each binder was assayed against NR5A2 wild type;histone octamer (Homo sapiens;, UniProt O00482;C0HKE1;Q6ZWY9;P84244;P62806 1-541;2-130;2-126;2-136;2-103, |) (assay: SeEN-seq (EMSA of nucleosome library followed by sequencing); 0.8 uM human NR5A2; 20 mM Tris-HCl pH 7.5, 120 mM NaCl, 1 mM MgCl2, 10 uM ZnCl2, 1 mM DTT, 100 ug/ml BSA, room temperature, 30 min; 0.1 uM nucleosome library; high values mean tight binding).
B1 was tested, and the binding signal was 3.44 log2 enrichment (bound/unbound, relative to Widom 601).
For B2, the binding signal was 0.909 log2 enrichment (bound/unbound, relative to Widom 601).
For B3, the binding signal was 1.01 log2 enrichment (bound/unbound, relative to Widom 601).
In the case of B4, the binding signal is reported as 4.55 log2 enrichment (bound/unbound, relative to Widom 601).
In the case of B5, the binding signal is reported as 3.87 log2 enrichment (bound/unbound, relative to Widom 601).
B6 was tested, and the binding signal was 0.896 log2 enrichment (bound/unbound, relative to Widom 601).
B7 was tested, and the binding signal was 1.39 log2 enrichment (bound/unbound, relative to Widom 601).
In the case of B8, the binding signal is reported as 1.08 log2 enrichment (bound/unbound, relative to Widom 601).
With B9 the binding signal was 1.13 log2 enrichment (bound/unbound, relative to Widom 601).
For B10, the binding signal was 0.998 log2 enrichment (bound/unbound, relative to Widom 601).
In the case of B11, the binding signal is reported as 0.607 log2 enrichment (bound/unbound, relative to Widom 601).
In the case of B12, the binding signal is reported as 0.664 log2 enrichment (bound/unbound, relative to Widom 601).
In the case of B13, the binding signal is reported as 1.13 log2 enrichment (bound/unbound, relative to Widom 601).
For B14, the binding signal was 0.677 log2 enrichment (bound/unbound, relative to Widom 601).
B15 was tested, and the binding signal was 4.66 log2 enrichment (bound/unbound, relative to Widom 601).

What follows are binders tested against mouse Nr5a2 wild type;histone octamer (Mus musculus;, UniProt P45448;C0HKE1;Q6ZWY9;P84244;P62806 1-560;2-130;2-126;2-136;2-103, |) (assay: SeEN-seq (EMSA of nucleosome library followed by sequencing); 1.2 uM mouse Nr5a2; 20 mM Tris-HCl pH 7.5, 120 mM NaCl, 1 mM MgCl2, 10 uM ZnCl2, 1 mM DTT, 100 ug/ml BSA, room temperature, 30 min; 0.1 uM nucleosome library; high values mean tight binding).
In the case of B1, the binding signal is reported as 2.91 log2 enrichment (bound/unbound, relative to Widom 601).
In the case of B2, the binding signal is reported as 0.939 log2 enrichment (bound/unbound, relative to Widom 601).
With B3 the binding signal was 1.41 log2 enrichment (bound/unbound, relative to Widom 601).
With B4 the binding signal was 3.58 log2 enrichment (bound/unbound, relative to Widom 601).
With B5 the binding signal was 2.91 log2 enrichment (bound/unbound, relative to Widom 601).
In the case of B6, the binding signal is reported as 0.869 log2 enrichment (bound/unbound, relative to Widom 601).
With B7 the binding signal was 2.15 log2 enrichment (bound/unbound, relative to Widom 601).
With B8 the binding signal was 1.4 log2 enrichment (bound/unbound, relative to Widom 601).
For B9, the binding signal was 1.08 log2 enrichment (bound/unbound, relative to Widom 601).
In the case of B10, the binding signal is reported as 1.02 log2 enrichment (bound/unbound, relative to Widom 601).
B11 was tested, and the binding signal was 0.776 log2 enrichment (bound/unbound, relative to Widom 601).
For B12, the binding signal was 0.599 log2 enrichment (bound/unbound, relative to Widom 601).
B13 was tested, and the binding signal was 1.34 log2 enrichment (bound/unbound, relative to Widom 601).
In the case of B14, the binding signal is reported as 0.768 log2 enrichment (bound/unbound, relative to Widom 601).
For B15, the binding signal was 3.59 log2 enrichment (bound/unbound, relative to Widom 601).
